Assay [1] is described as follows: ATG_CRE_CIS: Attagene CIS-FACTORIAL HepG2 Assay for human cAMP Responsive Element (CRE) binding protein 3 (AID 2282926). The following applies: HepG2 CRE cis-reporter, Attagene multiplexed mRNA; actives raise or lower the signal. Summed up:
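Capillary electrophoresis of 6-FAM-labelled, HpaI-digested PCR products quantified reporter transcripts. These came from HepG2 transiently transfected with cis-element reporters and exposed to test chemicals for 24 hours, with DMSO defining baseline activity.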

Assay [2] has as its target CCAAT/enhancer-binding protein beta (Homo sapiens) (UniProt P17676). Kind of assay: ATG_C_EBP_CIS: Attagene CIS-FACTORIAL HepG2 Assay for human CCAAT/Enhancer Binding Protein (C/EBP) beta (AID 2282927). Conditions: HepG2 Attagene cis-factorial transcription factor reporter; actives raise or lower the signal. Summed up: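 Endogenous transcription factor activity in human liver HepG2 cells is inferred from induction of a CEBPB-linked reporter mRNA. Exposure lasts 24 h; activity is fitted in both directions relative to DMSO.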

Assay [3] in a line: ATG_CMV_CIS: Attagene CIS-FACTORIAL HepG2 Assay for human CMV (Internal Marker) (AID 2282928).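 Also: endpoint acts as a background internal control marker rather than a target.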 The following applies: HepG2 CMV promoter reporter, transcription factor profiling; actives raise or lower the signal. Summed up: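 24 h chemical treatment, HepG2 with transient multi-reporter transfection; RNA → oligo(dT) RT → PCR → 6-FAM extension → HpaI digest → CE fluorescence. Bidirectional fit, DMSO negative control.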

Assay [4] can be described thus: ATG_DR4_LXR_CIS: Attagene CIS-FACTORIAL HepG2 Assay for human Liver X Receptor (LXR), DR4 submotif (AID 2282929). The following applies: HepG2 Attagene DR4 cis-reporter, mRNA transcription; actives raise or lower the signal. Summed up: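 Cells were transfected with multiple reporter transcription units, exposed to chemicals for 24 hours, then lysed for RNA. Reporter mRNA induction was measured by RT-PCR with capillary electrophoresis detection and fitted in both directions relative to DMSO.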

Assay [5] addresses Aryl hydrocarbon receptor (Homo sapiens) (UniProt P35869). Briefly: ATG_Ahr_CIS: Attagene CIS-FACTORIAL HepG2 Assay for human Aryl Hydrocarbon Receptor (Ahr) (AID 2282930). Conditions: HepG2 AhR cis-factorial reporter transcription; actives raise or lower the signal. Summed up:
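Transient MRTU transfection of HepG2 → 24 h compound exposure → total RNA, oligo(dT) RT → PCR, 6-FAM extension, HpaI cut → CE fluorescence. DMSO = baseline; bidirectional curve fit.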

Assay [6] is described as follows: ATG_AP_1_CIS: Attagene CIS-FACTORIAL HepG2 Assay for human Activator Protein 1 (AP-1) (AID 2282931). Conditions: HepG2 Attagene cis-factorial AP-1 reporter mRNA; actives raise or lower the signal. An outline of the steps:
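Endogenous transcription-factor activity in human HepG2 liver cells is read through a cis-promoter reporter transcript, sampled 24 h after dosing. Detection uses RT-PCR with capillary electrophoresis; values come from bidirectional fitting relative to DMSO.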

The nature of assay [7]: ATG_AP_2_CIS: Attagene CIS-FACTORIAL HepG2 Assay for human Activator Protein 2 (AP-2) (AID 2282932). Conditions: HepG2 AP-2 cis-reporter, Attagene transcription factor profiling; actives raise or lower the signal. An outline of the steps: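 Transiently transfected HepG2 cells are exposed to chemical for 24 h. Reporter transcripts are then measured as fluorescence following RT-PCR and capillary separation, and gain- or loss-of-signal is fitted relative to DMSO.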

Assay [8] in a line: ATG_BRE_CIS: Attagene CIS-FACTORIAL HepG2 Assay for human Bone Morphogenetic Protein (BMP) Response Element (BRE) (AID 2282933). The following applies: HepG2 BMP response element reporter, Attagene transcription factor profiling; actives raise or lower the signal. Summed up:
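Fluorescence-labelled reporter cDNA fragments, separated by capillary electrophoresis, gave the signal for this component of a 52-readout multiplex. HepG2 cells were transfected, exposed to chemicals for 24 h, and compared with DMSO using bidirectional fitting.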

The target of assay [9] is Transcription factor E2F1 (Homo sapiens) (UniProt Q01094). Briefly: ATG_E2F_CIS: Attagene CIS-FACTORIAL HepG2 Assay for human E2F Transcription Factor 1 (AID 2282935). Conditions: HepG2 Attagene cis-reporter, E2F reporter RNA transcripts; actives raise or lower the signal. Summed up: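 Fluorescent RT-PCR products, digested with HpaI for 2 h at 37 C, are separated by capillary electrophoresis. Source RNA comes from transfected HepG2 cultures treated for 24 h.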
Chain of Transcription factor E2F1 (Homo sapiens) (Q01094 whole entry, looked up): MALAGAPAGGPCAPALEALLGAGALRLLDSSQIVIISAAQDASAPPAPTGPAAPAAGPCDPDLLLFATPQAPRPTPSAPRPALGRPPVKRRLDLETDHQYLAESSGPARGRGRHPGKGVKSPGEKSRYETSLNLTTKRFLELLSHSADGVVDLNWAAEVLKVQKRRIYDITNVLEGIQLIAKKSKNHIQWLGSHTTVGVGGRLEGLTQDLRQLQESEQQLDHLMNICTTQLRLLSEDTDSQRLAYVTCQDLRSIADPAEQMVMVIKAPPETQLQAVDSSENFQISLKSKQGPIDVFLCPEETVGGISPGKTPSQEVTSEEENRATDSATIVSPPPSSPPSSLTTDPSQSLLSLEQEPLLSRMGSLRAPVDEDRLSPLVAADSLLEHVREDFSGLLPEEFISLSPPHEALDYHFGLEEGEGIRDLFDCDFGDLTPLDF

The nature of assay [10]: ATG_E_Box_CIS: Attagene CIS-FACTORIAL HepG2 Assay for human Enhancer Box (E-box) (AID 2282936). Conditions: HepG2 E-box cis-reporter transcription, actives raise or lower the signal. Summed up: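 Fluorescent reporter fragments separated by capillary electrophoresis gave the signal; mRNA came from HepG2 cells transfected with cis-element reporters and treated 24 h. Curves fitted bidirectionally relative to DMSO controls.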

Assay [11] can be described thus: ATG_M_61_CIS: Attagene CIS-FACTORIAL HepG2 Assay for M61 Transcription Factor (Internal Marker) (AID 2282937). Conditions: HepG2 Attagene CIS-FACTORIAL M61 internal marker reporter; actives raise or lower the signal. An outline of the steps: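 Cells were transfected with reporter units under cis-regulatory promoters, treated with chemicals for 24 h, then lysed for RNA. Reporter transcripts were quantified by RT-PCR and capillary electrophoresis, and activity was fitted bidirectionally against DMSO.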

Assay [12] is described as follows: ATG_EGR_CIS: Attagene CIS-FACTORIAL HepG2 Assay for human Early Growth Response 1 (EGR1) (AID 2282938). The following applies: HepG2 Attagene CIS-FACTORIAL EGR reporter mRNA; actives raise or lower the signal. Summed up: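 Endogenous TF activity in HepG2 liver cells was gauged through cis-promoter reporter constructs transiently transfected. After 24 h dosing, reporter mRNA was quantified by RT-PCR and capillary electrophoresis, and curves fitted in both directions versus DMSO.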

A short description of assay [13]: ATG_M_19_CIS: Attagene CIS-FACTORIAL HepG2 Assay for M19 Transcription Factor (Internal Marker) (AID 2282939). Conditions: HepG2 Attagene CIS-FACTORIAL M19 internal marker reporter; actives raise or lower the signal. Summed up: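 HepG2, MRTU transient transfection, 24 h dosing. Total RNA → RT-PCR → 6-FAM primer extension → HpaI digest → CE fluorescence. Bidirectional curve fit, DMSO negative control.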

Assay [14] can be described thus: ATG_ERE_CIS: Attagene CIS-FACTORIAL HepG2 Assay for Estrogen Response Element (ERE) (AID 2282940). Conditions: HepG2 ERE cis-reporter, Attagene RNA transcript; actives raise or lower the signal. Summed up:
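After a 24 h chemical treatment, RNA from reporter-transfected HepG2 cells is reverse-transcribed, PCR-amplified and fluorescently labelled. Fragments separated by capillary electrophoresis give reporter signal; DMSO serves as negative control.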

The nature of assay [15]: ATG_Ets_CIS: Attagene CIS-FACTORIAL HepG2 Assay for human Erythroblast Transformation Specific (ETS) (AID 2282941). The following applies: HepG2 ETS cis-reporter transcription, actives raise or lower the signal. An outline of the steps: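 Cis-regulated reporter mRNA induction in HepG2 (transient transfection), 24 h exposure, RT-PCR plus capillary electrophoresis detection; DMSO serves as negative control and baseline.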

Assay [16] deals with Hepatocyte nuclear factor 3-beta (Homo sapiens) (UniProt Q9Y261). Kind of assay: ATG_FoxA2_CIS: Attagene CIS-FACTORIAL HepG2 Assay for human Forkhead box A2 (FOXA2) (AID 2282942). The following applies: HepG2 cis-reporter transcription factor activity, 24 h; actives raise or lower the signal. Summed up:
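Endogenous transcription factor activity was read in HepG2 cells carrying transiently transfected cis-promoter reporter units. After 24 h dosing, reporter mRNA was quantified by RT-PCR and capillary electrophoresis, and values fitted bidirectionally versus DMSO.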

Assay [17] is described as follows: ATG_FoxO_CIS: Attagene CIS-FACTORIAL HepG2 Assay for human Forkhead box O (FoxO) (AID 2282943). Conditions: HepG2 Attagene cis-reporter, FoxO element, mRNA; actives raise or lower the signal. An outline of the steps:
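HepG2, transient MRTU transfection (cis element, endogenous TFs). Dose 24 h. TriZol RNA → oligo(dT) RT → PCR → 6-FAM primer extension → HpaI cut → CE. Gain/loss vs DMSO.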

Assay [18] is described as follows: ATG_GATA_CIS: Attagene CIS-FACTORIAL HepG2 Assay for human GATA Binding Protein (AID 2282944). Conditions: HepG2 GATA cis-element reporter, Attagene multiplex mRNA; actives raise or lower the signal. Summed up:
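Cells: HepG2, transiently transfected with cis-regulated reporter transcription units. Exposure: 24 h. Detection: RT-PCR plus capillary electrophoresis of FAM-labeled fragments. Analysis: bidirectional, DMSO as baseline.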

The nature of assay [19]: ATG_GLI_CIS: Attagene CIS-FACTORIAL HepG2 Assay for human Zinc Finger Protein GLI1 (AID 2282945). Conditions: HepG2, Attagene cis-factorial reporter mRNA, GLI element; actives raise or lower the signal. An outline of the steps: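 Bidirectional curve fits relative to DMSO, using reporter mRNA levels from RT-PCR plus capillary electrophoresis. Cells were HepG2 transiently carrying cis-regulated reporter constructs, harvested 24 h after dosing.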

Assay [20] has as its target Bile acid receptor (Homo sapiens) (UniProt Q96RI1). Briefly: ATG_IR1_CIS: Attagene CIS-FACTORIAL HepG2 Assay for human Nuclear Receptor Subfamily 1 Group H Member 4 (NR1H4), IR1 submotif (AID 2282946). The following applies: IR1 reporter transcription, actives raise or lower the signal. An outline of the steps: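 HepG2 cells transiently transfected with multiplexed cis-element reporter units read endogenous transcription factor activity. After 24 h compound exposure, reporter mRNA was quantified by RT-PCR, fluorescent labelling, HpaI digestion and capillary electrophoresis; bidirectional fitting versus DMSO baseline.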

Active and inactive are the calls of the source. The calls were made as follows: active = hit-call score of the fitted dose curve at least 0.9, where 1 is the maximum; inactive = score below 0.9.

Chain of Hepatocyte nuclear factor 3-beta (Homo sapiens) (Q9Y261 whole entry, looked up): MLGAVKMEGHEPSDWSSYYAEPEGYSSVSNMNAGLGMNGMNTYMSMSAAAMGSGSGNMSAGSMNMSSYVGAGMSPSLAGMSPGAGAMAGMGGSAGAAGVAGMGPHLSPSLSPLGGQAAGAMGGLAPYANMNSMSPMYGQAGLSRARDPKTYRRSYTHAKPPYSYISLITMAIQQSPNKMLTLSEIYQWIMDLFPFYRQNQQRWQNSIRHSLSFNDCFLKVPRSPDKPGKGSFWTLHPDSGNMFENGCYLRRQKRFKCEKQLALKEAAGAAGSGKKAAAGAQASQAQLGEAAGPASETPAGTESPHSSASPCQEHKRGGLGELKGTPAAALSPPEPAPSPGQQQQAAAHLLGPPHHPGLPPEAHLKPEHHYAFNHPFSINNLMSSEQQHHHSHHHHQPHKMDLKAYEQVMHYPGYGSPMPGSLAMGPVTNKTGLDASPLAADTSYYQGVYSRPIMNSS
Chain of CCAAT/enhancer-binding protein beta (Homo sapiens) (P17676 whole entry, looked up): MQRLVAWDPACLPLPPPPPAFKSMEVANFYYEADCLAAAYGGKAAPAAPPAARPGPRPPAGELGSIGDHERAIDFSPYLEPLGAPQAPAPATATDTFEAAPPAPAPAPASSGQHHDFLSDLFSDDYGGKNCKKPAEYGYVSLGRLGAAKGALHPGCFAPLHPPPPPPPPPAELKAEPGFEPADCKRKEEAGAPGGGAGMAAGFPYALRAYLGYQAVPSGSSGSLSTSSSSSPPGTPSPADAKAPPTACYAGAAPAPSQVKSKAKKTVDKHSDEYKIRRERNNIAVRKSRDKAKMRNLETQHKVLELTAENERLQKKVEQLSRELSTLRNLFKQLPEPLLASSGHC
Chain of Aryl hydrocarbon receptor (Homo sapiens) (P35869 whole entry, looked up): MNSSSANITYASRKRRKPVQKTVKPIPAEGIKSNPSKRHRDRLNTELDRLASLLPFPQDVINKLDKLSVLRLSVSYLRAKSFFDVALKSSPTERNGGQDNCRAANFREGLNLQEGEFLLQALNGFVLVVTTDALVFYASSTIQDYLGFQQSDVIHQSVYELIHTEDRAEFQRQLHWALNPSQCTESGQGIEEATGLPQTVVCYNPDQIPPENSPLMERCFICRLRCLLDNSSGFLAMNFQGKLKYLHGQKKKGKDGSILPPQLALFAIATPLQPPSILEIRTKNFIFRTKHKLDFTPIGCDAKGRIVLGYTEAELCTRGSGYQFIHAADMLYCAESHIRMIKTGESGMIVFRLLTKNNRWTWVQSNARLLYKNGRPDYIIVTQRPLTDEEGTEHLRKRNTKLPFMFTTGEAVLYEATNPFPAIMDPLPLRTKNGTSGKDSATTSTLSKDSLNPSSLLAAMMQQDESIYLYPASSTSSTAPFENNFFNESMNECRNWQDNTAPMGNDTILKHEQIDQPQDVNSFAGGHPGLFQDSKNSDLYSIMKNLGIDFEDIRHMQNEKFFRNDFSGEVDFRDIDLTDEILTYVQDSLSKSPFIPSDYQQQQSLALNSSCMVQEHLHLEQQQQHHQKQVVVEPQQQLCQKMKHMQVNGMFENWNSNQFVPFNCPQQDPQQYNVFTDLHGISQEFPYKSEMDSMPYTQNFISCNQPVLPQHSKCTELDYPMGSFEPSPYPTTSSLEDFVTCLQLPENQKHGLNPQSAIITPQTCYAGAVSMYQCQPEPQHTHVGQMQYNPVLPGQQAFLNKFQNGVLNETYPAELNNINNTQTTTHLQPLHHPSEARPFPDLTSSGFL
Chain of Bile acid receptor (Homo sapiens) (Q96RI1 whole entry, looked up): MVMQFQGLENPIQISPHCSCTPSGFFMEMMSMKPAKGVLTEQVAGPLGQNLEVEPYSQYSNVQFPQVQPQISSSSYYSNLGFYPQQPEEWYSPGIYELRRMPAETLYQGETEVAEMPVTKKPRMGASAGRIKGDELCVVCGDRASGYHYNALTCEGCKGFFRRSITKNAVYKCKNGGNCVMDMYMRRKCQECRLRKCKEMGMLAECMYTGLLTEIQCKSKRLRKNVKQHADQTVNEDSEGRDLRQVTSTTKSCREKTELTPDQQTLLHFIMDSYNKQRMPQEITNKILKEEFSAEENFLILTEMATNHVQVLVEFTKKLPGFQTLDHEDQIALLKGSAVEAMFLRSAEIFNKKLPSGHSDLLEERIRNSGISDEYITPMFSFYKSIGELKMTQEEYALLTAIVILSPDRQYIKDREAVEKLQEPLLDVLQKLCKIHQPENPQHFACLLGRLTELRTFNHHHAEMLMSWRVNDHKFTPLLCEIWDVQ

In the case of `COc1ccc(OC(F)(F)F)cc1CN[C@H]1CCCN[C@H]1c1ccccc1`, the result in assay [1], in assay [2], in assay [3], in [4], in [5] and in assay [6] was inactive. Further, the outcome in assay [7], in [8], in [9], in assay [11], in [12] and in [13] was inactive. The call in assay [14], in assay [15], in assay [16], in [17], in assay [18] and in assay [19] was inactive. Also, the compound was called inactive in assay [20]. Besides, in assay [10], the AC50 was 11 µM (active).

For the compound `Cc1c(C)c2c(c(C)c1O)CCC(C)(COc1ccc(CC3SC(=O)NC3=O)cc1)O2` (centres undefined), the compound was called inactive in assay [1], in assay [2], in assay [3], in assay [5], in [7] and in [8]. Also, the result in assay [9], in [10], in [11], in [12], in [13] and in [15] was inactive. Also, the compound was called inactive in assay [16], in assay [17], in [18], in assay [19] and in [20]. Also, the AC50 was 6.81 µM (active) in assay [4], 9.14 µM (active) in [6] and 221 nM (active) in assay [14].

As for `NC1CCCCC1`, the outcome in assay [1], in assay [2], in assay [3], in [4], in assay [5] and in assay [6] was inactive. Also, the call in assay [7], in [8], in assay [9], in assay [10], in assay [11] and in assay [12] was inactive. The compound was called inactive in [13], in assay [14], in assay [15], in [16], in assay [17] and in assay [18]. The compound was classed as inactive in [19].

Source of the values: PubChem BioAssay (EPA / NIEHS).
